This note sets out measurements from PubChem BioAssay (NCI).

Test systems include NCI-H23 lung; NCI-H226 lung; NCI-H322M lung; HOP-62 NSCLC; NCI-H460 lung; NCI-H522 lung; A549/ATCC NSCLC; 786-0 renal; DU-145 prostate; K-562 leukemia; MALME-3M melanoma; MDA-MB-231 breast; SF-268 CNS; SF-295 CNS; SF-539 CNS; UACC-257 melanoma; COLO 205 colon; RXF 393 renal; M14 melanoma.
Holding throughout (assay): NCI-60 one-dose screen, 48 h (100 = growth as untreated, 0 = no growth, -100 = all killed)
Settings in all cases: 10 µM unless noted

The structures appear in SMILES notation. Compounds without any hit were thinned out: in the full panel of roughly 83,000, 20% have a hit.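 Results are percent growth after 48 hours of single-concentration exposure. 100 means growth as in untreated cells, lower positive values show inhibition; negative values down to -100 show cell death.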 Values without a mark were called inactive. Active and inactive are the calls of the source. The calls were made as follows: active = growth percent below 10; inactive = the rest.

Turning to `COc1cc(-c2nnc(SCc3ccc(O)c4ncccc34)n2-c2ccccc2)cc(OC)c1OC`, the growth was 9.25% (active) with NCI-H23 lung; 8.85% (active) with NCI-H226 lung; 19.2% with NCI-H322M lung; 6.41% (active) in the assay with HOP-62 NSCLC; -29.8% (active) in the assay on NCI-H460 lung; -8.34% (active) in the assay with NCI-H522 lung. For the same compound, the growth in the assay on A549/ATCC NSCLC is 0.31% (active); in the assay with 786-0 renal, 8.31% (active); with DU-145 prostate, 15.2%; in the assay with K-562 leukemia, 4.83% (active); in the assay with MALME-3M melanoma, -4.75% (active); in the assay with MDA-MB-231 breast it was 24.7%. The growth is 8.87% (active) with SF-268 CNS, 0.13% (active) in the assay on SF-295 CNS, 0.686% (active) with SF-539 CNS and -18.1% (active) in the assay on UACC-257 melanoma.
As for `COc1cc2nc(Cl)nc(Nc3cccc(C4=Nc5c(N)nc(N)nc5NC(c5ccc(F)cc5)C4)c3)c2cc1OC` (stereo not drawn), the growth in the assay with NCI-H23 lung was 75.9%; in the assay with NCI-H226 lung, 75.8%; in the assay with NCI-H322M lung it was 83.8%; in the assay on HOP-62 NSCLC it was 12.2%; with NCI-H460 lung, 21.7%; with NCI-H522 lung, 50%. In addition, the growth in the assay with A549/ATCC NSCLC was 64.2%; with 786-0 renal it was 62.1%; with COLO 205 colon, 70.7%; in the assay on DU-145 prostate, 79.4%; in the assay with MDA-MB-231 breast it was 76.4%; with RXF 393 renal it was 51.1%. The growth is 77.4% in the assay on SF-268 CNS; 2.02% (active) in the assay on SF-295 CNS; 88.6% in the assay on SF-539 CNS; 92.1% in the assay with UACC-257 melanoma; 86.8% with M14 melanoma.
`CNC1CCc2c(sc(NC(=O)c3ccc(C(C)(C)C)cc3)c2C(N)=O)C1` (stereo not drawn): the growth in the assay on NCI-H23 lung is 74.3%; with NCI-H226 lung it was 77.3%; with NCI-H322M lung it was 66.4%; in the assay on HOP-62 NSCLC it was 38.4%; in the assay on NCI-H460 lung, 2.17% (active); in the assay on NCI-H522 lung, 61.6%. In addition, the growth in the assay with A549/ATCC NSCLC was 31%; in the assay with 786-0 renal, 24.9%; in the assay on COLO 205 colon, -47.1% (active); in the assay on DU-145 prostate, 44.7%; with K-562 leukemia, -10% (active); with MDA-MB-231 breast it was 56.8%. The growth with RXF 393 renal was 59.5%; in the assay with SF-268 CNS, 79%; with SF-295 CNS, -70.9% (active); with SF-539 CNS, 75.8%; with UACC-257 melanoma, 56.2%; in the assay with M14 melanoma it was 52.8%.
Turning to `CCO/C=N/C1=C(C#N)C(c2ccc(Cl)cc2)c2sc3c(C)cccc3c2O1` (stereo not drawn), the growth in the assay with NCI-H23 lung is 25.2%; in the assay on NCI-H226 lung, 51.1%; in the assay on NCI-H322M lung, 43.6%; with HOP-62 NSCLC, 41.4%; with NCI-H460 lung it was 4.89% (active); in the assay with NCI-H522 lung, 8.93% (active). Further, the growth is 26.9% with A549/ATCC NSCLC; 29.1% in the assay with 786-0 renal; 4.67% (active) in the assay on COLO 205 colon; 19.2% with DU-145 prostate; 7.31% (active) in the assay with K-562 leukemia; 24.4% in the assay with MDA-MB-231 breast. Also, the growth in the assay with RXF 393 renal was -27.6% (active); in the assay on SF-268 CNS, 51.1%; with SF-295 CNS, -19.3% (active); in the assay with SF-539 CNS it was -11.5% (active); in the assay on UACC-257 melanoma, 76.2%; in the assay on M14 melanoma it was 1.8% (active).
Turning to `Cc1ccc(C2=NN(C)C(=O)C3(CCCC3)C2)cc1`, the growth is 106% in the assay with NCI-H23 lung; 105% in the assay on NCI-H226 lung; 103% in the assay on NCI-H322M lung; 114% in the assay on HOP-62 NSCLC; 112% in the assay on NCI-H460 lung; 103% with NCI-H522 lung. For the same compound, the growth in the assay on A549/ATCC NSCLC is 99.5%; with 786-0 renal, 103%; in the assay on COLO 205 colon it was 115%; in the assay on DU-145 prostate, 107%; in the assay on K-562 leukemia, 107%; with MDA-MB-231 breast, 104%. Moreover, the growth in the assay with RXF 393 renal was 124%; in the assay on SF-268 CNS, 98.1%; with SF-295 CNS, 101%; in the assay with SF-539 CNS, 103%; with UACC-257 melanoma, 100%; in the assay on M14 melanoma, 108%.
With `Nc1nc(-c2cccc([N+](=O)[O-])c2)c(N=Nc2ccccc2)s1`, the growth in the assay on NCI-H23 lung is 70.2%; in the assay with NCI-H226 lung, 73.1%; in the assay on NCI-H322M lung it was 76.2%; in the assay on HOP-62 NSCLC it was 80.6%; in the assay with NCI-H460 lung, 56.6%; with NCI-H522 lung it was 48.6%. Further, the growth is 60% in the assay with A549/ATCC NSCLC; 59.7% in the assay on 786-0 renal; 69.5% in the assay with DU-145 prostate; 32.8% with K-562 leukemia; 103% in the assay on MALME-3M melanoma; 62% in the assay on MDA-MB-231 breast. The growth is -16.3% (active) in the assay on RXF 393 renal; 66.4% with SF-268 CNS; 63% in the assay with SF-295 CNS; 71.6% in the assay with SF-539 CNS; 93.4% in the assay with UACC-257 melanoma; 57.7% with M14 melanoma.
Regarding `CC(=O)N(C)C1CCc2c(sc(NC(=O)c3ccc(C(C)(C)C)cc3)c2C(N)=O)C1` (stereo not drawn), the growth with NCI-H23 lung is 85.3%; in the assay on NCI-H226 lung it was 47.3%; in the assay on NCI-H322M lung it was 78.7%; in the assay with HOP-62 NSCLC, 34.7%; in the assay on NCI-H460 lung it was 10.8%; with NCI-H522 lung it was 70.4%. In addition, the growth is 39.8% in the assay on A549/ATCC NSCLC; 90.9% with 786-0 renal; 103% with COLO 205 colon; 58.9% in the assay with DU-145 prostate; 62.3% in the assay with K-562 leukemia; 75.5% with MDA-MB-231 breast. For the same compound, the growth in the assay with RXF 393 renal was 96.2%; with SF-268 CNS, 99%; in the assay on SF-295 CNS, 43.8%; with SF-539 CNS, 79.7%; with UACC-257 melanoma, 86.9%; with M14 melanoma it was 75.5%.
In the case of `COc1cc2nc(Cl)nc(Nc3cccc(C4=Nc5c(N)nc(N)nc5NC(c5ccccc5)C4)c3)c2cc1OC` (stereo not drawn), the growth was 83.5% in the assay with NCI-H23 lung; 86.9% in the assay with NCI-H226 lung; 92.9% in the assay with NCI-H322M lung; 39.6% in the assay with HOP-62 NSCLC; 87.4% in the assay on NCI-H460 lung; 76.5% in the assay with NCI-H522 lung. The growth is 87.5% in the assay on A549/ATCC NSCLC; 77.5% in the assay with 786-0 renal; 85.9% in the assay with DU-145 prostate; 6.71% (active) in the assay with K-562 leukemia; 90.4% in the assay with MDA-MB-231 breast; 84.5% in the assay with RXF 393 renal. Further, the growth is 84.3% with SF-268 CNS; 75.8% in the assay on SF-295 CNS; 99.8% in the assay with SF-539 CNS; 108% in the assay on UACC-257 melanoma; 90.1% in the assay with M14 melanoma.
For the compound `COc1ccc(-c2nc3cccc(O)c3c(=O)n2Cc2ccccc2)cc1COc1ccc(NC(C)=O)cc1`, the growth with NCI-H23 lung is 62.5% [3 µM]; in the assay on NCI-H226 lung, 56.2% [3 µM]; with NCI-H322M lung it was 67.6% [3 µM]; in the assay on HOP-62 NSCLC it was 43.6% [3 µM]; in the assay on NCI-H460 lung, 4.9% [3 µM] (active); with NCI-H522 lung it was 52.5% [3 µM]. Besides, the growth with A549/ATCC NSCLC was 44.9% [3 µM]; with 786-0 renal, 54.7% [3 µM]; in the assay on COLO 205 colon it was 49.8% [3 µM]; in the assay on DU-145 prostate, 50.2% [3 µM]; in the assay with K-562 leukemia, 18.9% [3 µM]; with MDA-MB-231 breast, 64.2% [3 µM]. Moreover, the growth with RXF 393 renal was 52.6% [3 µM]; in the assay with SF-268 CNS, 58.2% [3 µM]; with SF-295 CNS it was 23.8% [3 µM]; with SF-539 CNS, 40.1% [3 µM]; in the assay on UACC-257 melanoma, 67.2% [3 µM]; in the assay on M14 melanoma, 53.8% [3 µM].
